Screening results from PubChem.
Compounds with a hit are over-represented: about 11% of the library has one in this group of screens.
ALDH1A1 block: inhibitors of human aldehyde dehydrogenase 1A1; P00352; Purified ALDH1A1, NADH fluorescence, propionaldehyde substrate; Potency, µM (doses to about 75.3 µM), without a hit: top-dose activity, negative = inhibition, actives largely listed as inhibitors; actives 7.3% (n = 220,000); active = well fitted inhibition curve with a large enough effect, not every such curve was filed as active; inconclusive = small, poorly fitted or top-dose-only effect, or another doubt; inactive = no such curve, though single readings can be large or run the other way;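 also: potency is read from the fitted curve at half-maximal effect; plate controls were no enzyme wells and a reference inhibitor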
Target sequence (P00352 whole entry, looked up): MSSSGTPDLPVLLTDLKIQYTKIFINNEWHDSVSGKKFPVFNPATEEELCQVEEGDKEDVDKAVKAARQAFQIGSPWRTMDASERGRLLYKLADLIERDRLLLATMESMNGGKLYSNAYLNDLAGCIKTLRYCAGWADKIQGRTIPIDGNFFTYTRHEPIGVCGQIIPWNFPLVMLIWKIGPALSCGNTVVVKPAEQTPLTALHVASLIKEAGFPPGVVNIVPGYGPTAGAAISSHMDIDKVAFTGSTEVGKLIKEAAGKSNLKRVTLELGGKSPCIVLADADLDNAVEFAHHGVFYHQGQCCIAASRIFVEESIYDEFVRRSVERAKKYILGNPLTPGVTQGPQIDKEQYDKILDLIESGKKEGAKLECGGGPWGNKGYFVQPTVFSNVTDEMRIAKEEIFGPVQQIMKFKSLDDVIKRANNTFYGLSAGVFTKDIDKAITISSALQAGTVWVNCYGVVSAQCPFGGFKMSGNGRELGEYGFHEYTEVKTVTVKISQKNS
PNC assembly inh: blocks assembly of the perinucleolar compartment. actives 3.1% (n = 140,000). activity change (PNC), negative = inhibition, % at 10 µM. PC3M PTB-GFP, PNC prevalence imaging, 16 h; active compounds read low;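 active = readout at or below -70, meaning at least 70% loss of cells showing the perinucleolar compartment, a nuclear body marking cancer cells; inconclusive = readout between -30 and a set limit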;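 also: plate controls were DMSO wells for no effect and camptothecin positive control wells for full effect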
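Read-out is percentage of cells bearing a perinucleolar compartment, from automated 20x imaging of fixed, Hoechst-stained PC3M PTB-GFP cells. Cells were seeded 4 h, then exposed 16 h to compound (23 nl of library stock) in duplicate plates.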
HPGD inh: inhibitors of human 15-hydroxyprostaglandin dehydrogenase (HPGD); actives 4.3% (n = 150,000); P15428; purified HPGD, NADH fluorescence kinetic, PGE2 substrate; AID 894; Potency, µM, for the others: at the top dose activity change, negative = inhibition, actives largely listed as inhibitors; active = well fitted inhibition curve with a large enough effect, not every such curve was filed as active; inconclusive = small, poorly fitted or top-dose-only effect, or another doubt; inactive = no such curve, though single readings can be large or run the other way; also: potency is read from the fitted curve at half-maximal effect; % is scaled to controls: 0 for no effect and ±100 for the full control effect
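20 nM HPGD preincubated 15 min at room temperature with compound in 50 mM Tris-HCl pH 8, 0.01% Tween 20. Started with 1 mM NAD+ and 30 uM prostaglandin E2; NADH fluorescence (360/450 nm) read 5 times over 30-s intervals, last minus first.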
HTT cytoprotect: Huntington cell model cytoprotection by ATP luminescence. PC12 HTT-Q103 induced, cytoprotection, ATP luminescence, 40 h. Potency, µM (top dose mostly 56.4 µM), without a hit: cytoprotection (ATP increase), actives largely listed as activators. actives 0.14% (n = 230,000). AID 1471; also: potency is read from the fitted curve at half-maximal effect; % of control where 0% means no effect; nearly all actives have a fitted effect of over 45% in size
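ATP quantification (ATPlite) reports survival of PC12 cells in which tebufenozide, 100 nM final, switches on Htt exon 1 with 103 glutamines linked to GFP; compounds are titrated.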
CBFb-RUNX1 inh: CBF-beta/RUNX1 interaction disruption; Q01196+Q13951; AID 1477; 230,000 tested, under 10 active; Potency, µM (highest dose often 59.8 µM), without a hit: at the top dose activity, negative = inhibition, actives largely listed as inhibitors; AlphaScreen CBFb-His/RUNX1-biotin binding, biochemical; also: % of control where 0% means no effect
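Inhibition was taken as any reduction in AlphaScreen signal from the CBF-beta–RUNX1 pair (His and biotin tags, 30 nM each), measured after compound (15 min) and bead (90 min) incubations at room temperature.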
HTT aggregate: inhibitors of mutant huntingtin aggregate formation in PC12 cells; PC12 HttQ103-GFP aggregates, Acumen cytometry, 40 h; Potency, µM (doses to about 46.1 µM), for the others: top-dose activity change, negative = inhibition, usual class: inhibitors; actives 1.1% (n = 220,000); also: potency is read from the fitted curve at half-maximal effect; % is scaled to controls: 0 for no effect and ±100 for the full control effect; nearly all actives have a fitted effect of over 60% in size
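Aggregate formation scored by laser-scanning cytometer (488 excitation, 500–530 emission) in lysed PC12 cells expressing Q103-GFP after 100 nM tebufenozide induction; library tested in dose series, with ATPLite reagent added in the multiplex.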
An asterisk follows results filed as active; ? = inconclusive; · = no result shown; [ ] = dose if it differs, or a comment. Unless noted, calls follow the shape of the dose curve; as a rule, active = well fitted curve in the direction sought with a large enough effect; inconclusive = small, poorly fitted or top-dose-only effect, or another doubt; inactive = no such curve, though single readings can be large; an effect the other way counts as inactive or inconclusive.

SMILES	ALDH1A1 block	PNC assembly inh	HPGD inh	HTT cytoprotect	CBFb-RUNX1 inh	HTT aggregate
Nn1cnnc1	12%	·	-7%	-37%	6%[21.7 µM]	·
C#C[C@]1(O)CC[C@H]2[C@@H]3CCC4=CC(=O)CCC4(C)[C@H]3CCC21C (some centres not stated)	5%	·	-11%	8%	4%	0%
CC(C)(C)NC[C@H](O)c1ccccc1Cl	·	·	·	15%[1.9 µM]	·	·
COc1cc(/C=N/NC(=O)CN2CCCCC2)ccc1OCc1ccccc1	22µM*	7	-23%	10%[10 µM]	1%	8%
COc1ccc(C(C)=O)cc1COc1ncnc2ccccc12	1.8µM*	·	·	13%[10 µM]	-19%	8%
C/C(CC(=O)N1CCN(C=O)CC1)=N\NC(=O)c1cccc([N+](=O)[O-])c1	25µM*	·	·	37%[10 µM]	-1%	12%[9.22 µM]
CN1CC[C@@]2(C)c3cc(OC(=O)Nc4ccccc4)ccc3N(C)[C@@H]12	11µM*	·	·	-41%	2%	·
CCOc1cc(C=C2C(=O)NC(=O)NC2=O)ccc1OCC(=O)N1CCOCC1	35µM*	-13	-18%	·	-1%	-13%
CC1(C)[C@@H]2CC[C@]1(C)CN(CCC[N+](C)(C)C)C2	9%[13.5 µM]	·	1%	-11%[10 µM]	·	·
O=C(Cc1ccccc1)N1CCN(CC2CC=CCC2)CC1 (configuration not stated)	13µM*	4	-8%	12%	6%	?
Cc1ccc(-n2nc(C)cc2NC(=O)COc2cc(C)cc3oc(=O)c4c(c23)CCC4)cc1	?	?	?	6%	1%	0%
Oc1c(Br)c(Br)c(Br)c(Br)c1Br	?	·	10µM*	-76%	-6%[21.7 µM]	·
COc1ccccc1/C=C1/C(=N/O)C2CCN1CC2	16µM*	24	-26%	-12%	3%	10%
Cc1ccc(/C=C2/C(=O)NC(=O)N(Cc3ccc(F)cc3)C2=O)o1	·	·	·	11%[10 µM]	1%	-2%[9.22 µM]
Cc1cccc(-n2c(-c3ccc([N+](=O)[O-])cc3)nc3ccccc3c2=O)c1	?	13	-9%	9%[10 µM]	-16%	-12%
O=C(O)CCCOc1ccc(Cl)cc1Cl	13%	·	-15%	·	·	·
CCOP(=S)(OCC)Oc1ccc([N+](=O)[O-])cc1	16µM*	·	-12%	12%	?	·
c1csc(-c2nnc(Cc3cccc4ccccc34)o2)c1	-3%	-23	18µM*	33%[1.9 µM]	15%	-27%
NC(=O)CF	·	·	·	·	7%	·
c1ccc(N2CCC3(CCNCC3)CC2)cc1	-18%	·	-2%	26%	·	·
COc1cccc2c1C(=O)c1c(O)c3c(c(O)c1C2=O)C[C@](O)(/C(C)=N\O)C[C@@H]3O[C@H]1C[C@H](N)[C@@H](O)[C@H](C)O1	-8%[13.5 µM]	·	-7%	-79%[10 µM]	·	·
CCCCNC(=O)Oc1cc(CCl)on1	13µM*	·	·	2%	16%	6%
CC(O)(CS(=O)(=O)c1ccccc1)C(=O)Nc1cccc(C(F)(F)F)c1 (configuration not stated)	25%	17	0.0018µM*	8%	-1%	-7%
c1ccc2c(CCNC3=NCCC3)c[nH]c2c1	3%	-83*	-10%	9%	12%	-10%
